In PubChem BioAssay AID1508600 (Functional Genomics Laboratory (NCATS/FGL), 2020):
Out of some 53,000 sequences screened, about 3,700 (7%) were called active. Only a selection was taken, and actives are over-represented in it overall. Unmarked numbers belong to inactive results.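 How the source made its calls: active means gene knockdowns whose robust z-score for IL-1 alpha signal is at least 2 or at most -2, so actives lie on both sides; inactive means the rest.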

Test: Components of the Cytosolic LPS Sensing Pathway: Gene Identification via Genome-wide siRNA Screen;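 further: robust z of the log signal after scaling to non-targeting control siRNA wells of the plate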
Conditions: RAW264.7 macrophages, IL-1a HTRF, actives lie on both sides, screened at 100 nM (by protocol), cells primed 5 h with Pam3CSK4 first
In short: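 Knockdown: 100 nM siRNA, 48h, RAW264.7. Stimulation: Pam3CSK4 5 h, then LipidA via TransIT-TKO 24 h. Output: supernatant IL-1a HTRF, negative-control-normalized, log robust z-score; viability by CellTiter-Glo.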

Sequence	z-score
GCUUAUGUUAAACCAGAGATT against Syt8	0.0449
GGAAGUUACUGUUGAGUAGTT against Olfr114	0.209
GCGUGGAGUCUUCAGUCAUTT against Vhl	-0.101
GGGUGAAAAGCAUUUCUGUTT against Actrt3	0.583
GGCCUUAGUUUAUACAUGUTT against Dusp18	0.628
GCUCAUGUAGGAUGUAUAUTT against Olfr146	-0.483
GCUCAGGAAUUUGACACCATT against Adgrl3	-1.33
GCGGAAACUCUCGAAAGUGTT against Dhx34	-1.52
GGCUUGGAAUGACACUACUTT against Maged1	-1.12
GGCAUAGCCACUAAAAAAATT against Muc2	-0.832
GGAGAAAUGGGUAAAAACUTT against Paral1	0.296
CGGAAUCUGACUGGUAUCGTT against Banp	-1.21
CUAAAUGCCUCCUACCUUUTT against Krtap4-16	1.89
GCACUUAUGGUUUAGAUGUTT against Prdm8	-0.127
GGCAGACAAGUUGUUAAAATT against Nusap1	-0.913
GGUAACAAACCGAAAGUAUTT against Polr3k	-0.539
GGCAAACAUGAAUCUUACCTT against Cyth4	-0.375
CCACCCUUCUUCUAUCGAATT against Ybx2	-1.11
GGACCUGUCCAUCUUCAUCTT against Scn1b	3.87 (active)
GGUAGGGACCUAUCCUUGGTT against Cramp1l	-0.518
CCGGAGUCAGUAUCCAGAATT against Ndufaf4	-0.282
GGAACAGUUCCUUGUGGUUTT against Uqcrh	0.935
CCCUGAAACCUCGGUGUUUTT against Vmac	1.34
GGAAAGAUGUGGAAGUAAATT against Erc1	-0.977
GGUUUUACAUUCUGUGUUUTT against Spata9	-0.898
GGUUCAGUAUAUCAUCUCUTT against Zfp335	2.69 (active)
GGUUAUCAUCUUGUGAAAATT against Srpk1	-0.628
GGUUGACUAUACUGAAAAGTT against Prrc2a	-0.606

Sequence	z-score
GCAGAGCAUGCCUUACUGUTT against Eif4ebp1	4.39 (active)
GGAUGUCUAGUUAUACAUUTT against Mbd3l1	1.21
GGAGGAGAGAACAAAAUGUTT against Itgb1bp2	0.839
CCAAAACUUUCCACUCUAATT against Ttc32	0.175
GCCACCGAACCUAUAAAGCTT against Scd4	0.265
GGCGUGUAUCUAUACACACTT against Glp1r	3.1 (active)
GCCAGUUGUGACAAAACUATT against Abca1	-1.22
GGAAAAGAAGUUUAAACGGTT against Svs6	-0.413
GGAAACAGCACAACAAACGTT against Adam26a	2.93 (active)
GCCGUAUGGCAGGUAUUUUTT against Tmem266	3.27 (active)
CCGUGACAGUCAUGUUGAUTT against Amt	0.235
GGAAAAAUAGGGUGUUUUGTT against Tdg	1.96
GCACUGGAAUCAAACCAUCTT against Ppp2r5b	0.444
GCUUCCUACCAUGAUGGUCTT against Otol1	2.13 (active)
GGGAGAUGUUUGUUUUCAATT against Mmp16	3.52 (active)
GCCAAAACAUUUCAGAGCCTT against Hemk1	-0.000768
GCAUUUGUGGCCUAUGCUCTT against Naprt	-2.16 (active)
GGGACUAUAAGGAACCAGGTT against Fmo3	-0.35
CGACUUUGGACAAAAAUUGTT against Kdm2a	0.638
GGAUGGGUUUGAUCUUAAUTT against Il13ra2	0.519
GGCUCUUGUCACAUGAUCATT against Jagn1	-1.77
GCCAAAUCAUGGGUCUGGUTT against Npas3	0.969
GGUAGAUGGCAUCUACUAUTT against Josd2	0.663
GGGAAUUUUUGUGGGUGAATT against Bbs2	-0.541
GCCCAAGCUUUUAUCAAGATT against Frmd4b	1.48
GCCAAGCUUACUCAGAUUUTT against Mslnl	2.45 (active)
GGCUGACACAAGAUGGCUGTT against Ebpl	2.41 (active)
